# HP1b binding inh: HP1-beta chromodomain-methylated histone interaction inhibition | AlphaScreen HP1-beta / biotin-H3K9me3 peptide binding | AID 540317 | 390,000 tested, 0.56% active | Potency, µM (titrated, usually from 114 µM), for inactives: at the top dose activity change, negative = inhibition, most hits filed as inhibitors; further: nearly all actives have a fitted effect of over 70% in size
# Target sequence (P83916 whole entry, looked up): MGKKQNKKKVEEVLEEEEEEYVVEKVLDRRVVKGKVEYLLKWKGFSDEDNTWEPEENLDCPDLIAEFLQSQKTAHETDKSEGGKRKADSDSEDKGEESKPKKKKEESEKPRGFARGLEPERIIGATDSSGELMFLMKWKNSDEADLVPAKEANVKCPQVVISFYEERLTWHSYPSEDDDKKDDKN
#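 Compound inhibition of the preformed complex between 50 nM HP1-beta and 50 nM biotinylated H3K9me3 peptide was read by AlphaScreen. Buffer was PBS pH 7.4 with 0.01% Tween-20. Incubations ran 30 min at room temperature, with 10 ug/mL donor/acceptor beads.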
# BAZ2B inh: blocks human BAZ2B | AlphaScreen BAZ2B-H3K14Ac peptide displacement | 360,000 tested, 4.4% active | Potency, µM (series often up to 114 µM), without a hit: top-dose activity change, negative = inhibition, most hits filed as inhibitors | Q9UIF8; further: on the % scale 0 is the no-effect control and ±100 the full control effect; nearly all actives have a fitted effect of over 60% in size
#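 AlphaScreen displacement: compounds (up to 110uM) incubated 30 min at room temperature with a preformed 50 nM BAZ2B/50 nM biotinylated H3K14Ac peptide complex in PBS pH 7.4 with Tween-20. Donor and acceptor beads at 10 ug/mL final added, 20 min light-protected before reading.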
# JMJD2A Tudor inh: blocks the human JMJD2A Tudor domain. AlphaScreen JMJD2A-Tudor / H3K4me3 peptide binding. O75164. Potency, µM (highest dose often 114 µM), without a hit: at the highest dose activity change, negative = inhibition, hits mostly inhibitors. 390,000 tested, 4.4% active; further: on the % scale 0 is the no-effect control and ±100 the full control effect; nearly all actives have a fitted effect of over 50% in size
# Sfp inh: blocks B. subtilis Sfp PPTase activity. Q9F4F7. Potency, µM, for inactives: largest response in the series, negative = inhibition, most hits filed as inhibitors. Biochemical Sfp PPTase activity, qHTS. 310,000 tested, 3.5% active;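 further: the enzyme is Sfp with the accession as filed and its product quenches rhodamine fluorescence; 0% = enzyme reaction without inhibitor and -100% = no enzyme wells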
#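 Step 1, compound plus 15 nM Sfp-PPTase, 15 min, room temperature. Step 2, add rhodamine-CoA (5 uM) and BHQ-2-YbbR (12.5 uM). Step 3, read 525/598 nm fluorescence at 0 and 30 min.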
# G9a inh: G9a (human) methyltransferase inhibition; G9a H3K9 monomethylation, AlphaScreen, 2 h; Potency, µM (series often up to 102 µM), for inactives: at the top dose activity, negative = inhibition, actives largely listed as inhibitors; 350,000 tested, 8.8% active; further: on the % scale 0 is the no-effect control and ±100 the full control effect; nearly all actives have a fitted effect of over 75% in size
# Target sequence (Q96KQ7 913-1193 limits assumed): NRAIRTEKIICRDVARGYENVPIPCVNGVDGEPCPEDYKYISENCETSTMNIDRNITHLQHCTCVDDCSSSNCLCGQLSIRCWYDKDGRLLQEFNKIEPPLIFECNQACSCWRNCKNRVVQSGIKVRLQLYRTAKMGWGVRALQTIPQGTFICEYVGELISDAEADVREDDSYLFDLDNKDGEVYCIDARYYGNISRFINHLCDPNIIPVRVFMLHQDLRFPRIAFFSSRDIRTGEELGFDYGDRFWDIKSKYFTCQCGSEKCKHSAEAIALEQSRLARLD
#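 AlphaScreen detection with an anti-monomethyl H3K9 antibody quantified product after a 2 h room-temperature reaction containing 500 nM biotinylated H3K9 peptide, 20 µM SAM and 20 nM enzyme, which had been preincubated 15 min with compound.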
# Active calls of the source: *; ? = inconclusive; nt = no result given; [ ] = remark or other dose. An excerpt weighted towards active compounds, which were near 12% of everything screened. The call rests on the fitted dose curve; in most records, active means well fitted curve in the direction sought with a large enough effect; inconclusive means small, poorly fitted or top-dose-only effect, or another doubt; inactive means no such curve, though single readings can be large; an effect the other way counts as inactive or inconclusive. Potency means the concentration at half of the fitted maximal effect.
SMILES,HP1b binding inh,BAZ2B inh,JMJD2A Tudor inh,Sfp inh,G9a inh
O=C1OC(c2cccs2)=N/C1=C/c1ccc(-c2cccc(C(=O)O)c2)o1,?,25µM*,50µM*,-61%,7.9µM*
C/C(=N\NC(=S)Nc1ccccc1)C1Cc2ccccc2C(=O)O1 (centres undefined),-5%,?,-34%,22µM*,nt
CC(=O)Nc1ccc(Nc2nc3ccccc3n3cnnc23)cc1,25%,-14%,3%,9%,0%
COc1ccccc1N1C(=O)C(=O)N(C)C1=O,-17%,nt,-5%,nt,nt
Oc1ccc(N=Nc2ccc3ccccc3c2)cc1,?,32µM*,45µM*,-8%,-3%[0.501 µM]
Oc1ccc2ccccc2c1C=NC12CN3CCN(CN(C3)C1)C2,?,?,79µM*,?,?
CCc1c(C)sc(NC(=O)c2cc(-c3cccc(Cl)c3)on2)c1C#N,-11%,-2%,-11%,nt,3.2µM*
Cc1cccc(OCC(=O)Nc2ccc3nc(SCc4ccccc4)sc3c2)c1,57%,-3%,4%,nt,25%[59 µM]
Cc1ccc2nc(Nc3nc(-c4ccccc4)cc(=O)[nH]3)nc(C)c2c1,28%,-2%,-16%,15%,14%
CCn1c(Cc2c(C)[nH]c3ccccc23)n[nH]c1=S,15%,-35%,4µM*,0%,1.8µM*
CCOC(=O)C1=C(C)N=c2s/c(=C\c3ccc(OCC(=O)O)cc3)c(=O)n2C1c1ccccc1 (centres undefined),6%,?,-32%,-1%,15%[12.7 µM]
COc1ccc(-c2nnc(SCC(=O)NC(=O)NCc3ccccc3)o2)cc1,20%,-22%,-23%,?,45µM*
COc1ccc(/C=C2/C(=O)N(c3ccccc3)N=C2C)cc1OC,4%,-12%,-30%,13%,71µM*
COc1ccc(NC(=O)CSc2nnc(-c3ccccc3C)n2N)cc1,49%,-2%,1%,-14%,50µM*
O=S1c2ccccc2Nc2ccccc21,38%,-3%,-5%,nt,-7%[2.33 µM]
C=CCn1c(SCC(=O)Nc2cc(C)ccc2OC)nnc1-c1ccco1,27%,-2%,-10%,18%,11%
Cc1c(C(=O)Nc2ccc(C(F)(F)F)cc2)sc2ncn(CC(=O)N3CCN(c4ccccn4)CC3)c(=O)c12,21%,-13%,-23%,-5%,-13%[0.501 µM]
CCOC(=O)c1cccc(NC(=O)CCn2c(=O)oc3ccccc32)c1,-13%,2%,-10%,12%,17%
COc1ccc(-c2cc3nc(CCl)[nH]c(=O)c3s2)cc1,25%[57 µM],-38%,?,-2%,50µM*
COc1cccc(C2NC(=O)NC(O)(C(F)(F)F)C2C(=O)c2cccnc2)c1OC (centres undefined),20%,18%,-23%,8%,50µM*
CCN(CC)CCCN(C(=O)c1ccccc1F)c1nc(-c2ccc(OC)cc2)cs1,18%,?,?,-16%,nt
COCCCN(Cc1ccco1)C(=O)Cn1ncc2c([nH]c3ccccc32)c1=O,26%,-20%[57.1 µM],-9%,17%,-1%
Cc1ccc2[nH]c(=O)c(CN(CCc3ccccc3)Cc3nnnn3CC3CCCO3)cc2c1 (centres undefined),18%,5%,-20%,-14%,?
O=c1c(-c2ccco2)[n+]([O-])c2ccccc2n1OCc1ccccc1[N+](=O)[O-],28%,-33%,3%,50µM*,35µM*
CCCCN(C(=O)CSCC(=O)Nc1cccc(C)c1)c1c(N)n(CCCC)c(=O)[nH]c1=O,21%,17%,-8%,nt,20µM*
CC(=O)c1ccccc1C(=O)N(C)C1CCCN(Cc2ccccc2F)C1 (centres undefined),19%,10%,-6%,-6%,nt
CSC1=NCCN1C(=O)COc1ccccc1,29%,12%,0%,0%,?
S=C(NNc1cccc(Cl)c1)NC1CCCCC1,?,35µM*,8.9µM*,-3%,28µM*
O=C(CCCN1C(=O)S/C(=C\C=C\c2ccccc2)C1=O)Nc1ccc(C(=O)O)cc1,1%,56µM*,-19%,-6%,?
C=CCn1c(C(CC(C)C)CC(C)O)n[nH]c1=S (centres undefined),-23%,-1%,8.9µM*,-13%,28µM*
